Compounds without any hit were thinned out: in the full panel of roughly 83,000, 20% have a hit.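 Assay: single dose, 48 h. Readout: percent growth (0 = no net growth; negative = cell death). Active: <10.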 A number with no mark means an inactive call. Calls of active or inactive are those of the source.

For 40 compounds, growth results are on record in PubChem BioAssay (NCI).

The assay concerns UO-31 renal. The assay is described as follows: NCI-60 one-dose screen, 48 h (100 = growth as untreated, 0 = no growth, -100 = all killed). The conditions noted are these: 10 µM unless noted. As for the experimental part: Growth inhibition of the UO-31 human tumor cell line is measured as a screen for anti-cancer activity. Cells are grown in 96 well plates and exposed to the test compound for 48 hours. Compounds are tested at a single concentration, which is 10^-5 M for most compounds. The reported endpoint is percent growth (GI% or GIPRCNT), where numbers from 0 - 100% represent growth inhibition, and numbers from -100% - 0 represent cell death. For example, a value of 40 represents 60% growth inhibition. A value of 0 means no net growth occurred over the course of the experiment. A value of -40 indicates 40% of cells at the beginning of the experiment died by the end of the experiment. A value of -100 means all cells are dead at the end of the experiment.
NCI-60 Human Tumor Cell Lines Screen was performed using the standard one-dose NCI protocol, which is described in more detail at https://dtp.cancer.gov/discovery_development/nci-60/default.htm.
Compounds with GIPRCNT values below 10 were considered active. Activity score was based on GIPRCNT using the following formula: […]
Score is 0 for GIPRCNT values of 100 or above, 50 for GIPRCNT values of 0, and 100 for GIPRCNT values of -100.
For `Cc1cc(C)c2c(NC(=O)Nc3ccc(Cl)c(Cl)c3)n[nH]c2n1`, the growth was 90.2%.

As to `O=C(Oc1c(Cl)c(Cl)c(Cl)c(Cl)c1Cl)C1CCCN1C(=O)OCc1ccccc1` (stereo not given), the growth is 56.1%. The result for `CCCCCCCCNC(C)C(O)c1ccc(SC(C)C)cc1` (stereo not given) reads 29.5%; that for `C/C(=N\NC(=S)N1CCCCC1)c1ccccn1`, -13.6% (active). On to `CCOC(=O)NNc1cccc(Cl)c1`, for which the growth was 70.6%. Consider `COc1ccc(/C=C2\N=C(c3cccnc3)N(c3ccccc3)NC2=O)cc1`, for which the growth is 82.2%. The result for `CCCCN(CCCC)CCC(=O)c1ccc(OC)c2ccccc12` reads 57.9%; that for `COc1ccc(/C(=C\c2ccc3c(c2)OCO3)C(=O)Nc2nc3ccc(F)cc3s2)cc1OC`, 68.5%; that for `Cc1cc(C)c2c(n1)sc1c(Nc3ccc(Cl)cc3Cl)ncnc12`, -8.56% (active).

Consider `O=C(NCC(c1ccsc1)N1CCCCCC1)c1ccc(C(F)(F)F)cc1` (stereo not given), for which the growth is 88.1%. Take `COc1ccc(/C(=C\c2cc(OC)c(OC)c(OC)c2)C(=O)N2CCCNCC2)cc1`: the growth was 85.9%. For the compound `CN1CCN(c2ccc(N3Cc4ccccc4OC4=C3C(=O)c3c(O)ccc(O)c3C4=O)cn2)CC1`, the growth is -99.5% (active). The result for `CC(=O)N[C@@H](CCC(N)=O)C(=O)O` reads 65.7%; that for `COc1cccc(NC(=O)[C@H](C(C)C)n2c(=O)[nH]c3ccccc3c2=O)c1`, 101%. Consider `c1ccc2c(Cc3csc4ccccc34)csc2c1`, for which the growth was 47.5%.

For `C#CC[C@@H]1C[C@]2(C)[C@H]3CC=C4[C@H]5[C@@H](C)[C@H](C)CC[C@]5(C(=O)NCCCCN)CC[C@@]4(C)[C@]3(C)CC[C@H]2C(C)(C)[C@H]1OC(C)=O`, the growth is 59.4%. The result for `Cc1[nH]n(C(=O)c2ccncc2)c(=O)c1N=Nc1ccc(O)c(C(=O)O)c1` reads 78.9%; that for `CCCN(CCC)CC(O)COc1ccccc1C(=O)Nc1ccccc1` (stereo not given), 78.1%; that for `C=CCn1c(SCC(=O)Nc2ccc(/C(C)=N\O)cc2)nnc1-c1cc(-c2ccccc2)nc2ccccc12`, 40.6%. The result for `CCCc1n(Cc2ccc3ccccc3c2)c2ccccc2[n+]1Cc1ccc2ccccc2c1` reads -15.4% (active). The result for `CCOC(=O)c1ccc(NC(=O)NC2=NCCS2)cc1` reads 36.5%. Take `O=C1c2ccccc2C2N1CCC1CCc3ccccc3N12` (stereo not given): the growth is 55.1%.

Turning to `N#Cc1nc(-c2cccc(Br)c2)cc(-c2ccc(Nc3nc(N4CCCCC4)nc(N4CCCCC4)n3)cc2)c1N`, the growth was -78.8% (active). The result for `O=C(c1ccccc1)N(CCCCl)C(=O)N(CCCCl)C(=O)c1ccccc1` reads 73.4%; that for `COC(=O)c1cc(Cl)cc([N+](=O)[O-])c1O`, 87.1%; that for `Oc1ccc(CCCCCCc2ccc(O)cc2)cc1`, 25.6%. The result for `CCSc1ccc([C@@H]2[C@@H](O)C(=O)N2c2cc(OC)c(OC)c(OC)c2)cc1` reads 50.5%; that for `Cc1nc([C@H]2CC[C@H]3[C@@H]4CCC5=CC(=O)CC[C@]5(C)[C@H]4CC[C@]23C)cs1`, 76.3%; that for `Cc1cc(N=Nc2ccc(-c3ccc(N=Nc4ccc(O)c(C(=O)O)c4)cc3)cc2)c(N)c(N=Nc2ccc(C(=O)O)cc2)c1N`, 76.9%.

For the compound `O=C1/C(=C\c2cccn2Cc2ccc(F)cc2)c2ccccc2N1c1c(Cl)cccc1Cl`, the growth was 51.8%. The result for `[Ag].[Ag].[NH-]S(=O)(=O)c1ccc(N=Nc2cc(N=Nc3ccc(S([NH-])(=O)=O)cc3)c3c(NC(=O)C(Cl)Cl)cccc3c2OC(=O)C(Cl)Cl)cc1.[c-]1nccs1.[c-]1nccs1` reads 69.4%; that for `COc1ccc(/C=C/C(=O)c2ccc(NC(=O)CSc3nnc(-c4ccc(OC)cc4)n3-c3ccccc3)cc2)cc1`, 79.3%. The result for `C[C@]12CCc3nc(Nc4ccc(O)cc4)sc3C1=CC[C@@H]1[C@@H]2CC[C@]2(C)/C(=N/NC(N)=S)CC[C@@H]12` reads -42% (active); that for `COc1cc2nccc(Oc3ccc(NC(=O)C4(C(=O)Nc5ccc(F)cc5)CC4)cc3)c2cc1O`, 54.4%; that for `CNC(=O)c1ccccc1Sc1ccc2c(/C=C/c3ccccn3)n[nH]c2c1`, 17.3%.

For `CCOC(C)(c1ccc(Cl)cc1)C1CCNCC1` (stereo not given), the growth is 80.6%. For the compound `O=C(O)C1[S][Sb]([CH](C(=O)O)[CH](C(=O)O)[Sb]2[S]C(C(=O)O)C(C(=O)O)[S]2)[S]C1C(=O)O` (stereo not given), the growth is 77.4%. In the case of `NC(=S)N/N=C(/c1cccs1)C1CC1`, the growth is 76.2%. With `O=S(=O)(NCC[C@@H]1C[C@H]1c1ccc2ccccc2c1)c1ccc(C(F)(F)F)cc1`, the growth is 81.7%. For the compound `Cc1ccc(CSCc2ccc(C(=O)NC3CC3)o2)cc1`, the growth was 74.7%.
